High-throughput results as filed in PubChem.
phage Ecoli inh = E. coli growth loss with phage present; AID 651602; hit rate 0.26% among 360,000; growth absorbance; inhibition, % at 11.9 µM; in the data active = inhibition above about 11%
Tat transport = blocks Tat-dependent protein export in E. coli. inhibition, % at 10 µM. AID 488895. hit rate 0.036% among 340,000. E. coli MC4100 TorA-mCherry Tat export, fluorescence;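 active = mean replicate inhibition at least 50% and at least half of replicates individually reaching 50%; inconclusive = only one of the two criteria met; inactive = neither criterion met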;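 also: exported cargo escapes ClpAP degradation while cytoplasmic cargo is degraded and loses fluorescence; 0% = median of neutral control wells and 100% = median of NaSCN control wells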
E coli growth-1 = reduces bacterial viability in AddAB counter-screen; hit rate 0.27% among 330,000; AID 449728; inhibition, % at 11.9 µM; E. coli V3065 growth, OD600 absorbance, 18 h;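 active = inhibition above the campaign's mean inhibition across all tested compounds plus 3 SD, cut at about 9.9% in these data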;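 also: uninfected addAB+ strain grown without phage in ampicillin broth; 0% = DMSO wells and 100% = ciprofloxacin 0.95 µg/ml wells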
AI-2 QS modul = modulators of Vibrio harveyi AI-2 quorum sensing system; hit rate 0.4% among 300,000; Vibrio harveyi JMH597 AI-2 luminescence/OD600 ratio, 9 h; hits give low values; strain lacks LuxN and CqsS sensors; 0 = neutral-control median; AID 2094; activity change, % at 7.5 µM; in the data active = activity change below about -75%, passing the limit was not always enough; inconclusive = no clear call, values can overlap the other calls;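 also: luminescence divided by OD600 gain over 9 h not by final OD600 alone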
AddAB inh = less growth of phage-infected E. coli with AddAB | E. coli expressing H. pylori AddAB, absorbance growth | inhibition, % at 11.9 µM | hit rate 0.29% among 330,000; in the data active = inhibition above about 12%;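 also: 0% = vehicle wells of infected cells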
E coli growth-2 = inhibitors of Escherichia coli growth. OD600 absorbance (no concentration beside the values). OD600, 23 h; hits give low values. hit rate 0.21% among 330,000;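 active = OD600 absorbance below the run mean of sample wells minus 3.6 SD, in any replicate, cut at about 0.56 in these data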
An asterisk follows results filed as active; ? = inconclusive; . = no result shown. Hits are enriched below; roughly 0.79% of the tested compounds scored in any of these assays.

SMILES	phage Ecoli inh	Tat transport	E coli growth-1	AI-2 QS modul	AddAB inh	E coli growth-2
CC(O)C(C(=O)N1CCN(C(=O)OC(C)(C)C)CC1)n1cc(CCCCNC(=O)OC(C)(C)C)nn1 (configuration not stated)	.	.	.	.	.	0.704
Cc1cc(-c2n[nH]c(=S)n2N=C/C(Br)=C/c2ccccc2)n[nH]1	.	.	.	.	.	0.0585*
COc1ccc(C(NC(=O)c2cccnc2)c2cc(Cl)c3cccnc3c2O)cc1OC (configuration not stated)	19.5*	-5.5	23.3*	-8.5	25.4*	0.673
CCC1=C(OC(=O)N(CC)CC)N2C(=O)OC(=NCC3CC3)[C@]2(C)C2C1=CCC1C(=O)N(CC(=O)OC)C(=O)C12 (some centres not stated)	.	.	.	.	.	0.709
CC(C)CC1CN=C(N)N1CC1CCCN1CC(C)N1CC(Cc2ccccc2)N(CCc2ccc(Cl)c(Cl)c2)C1=N (configuration not stated)	.	.	.	.	.	0.197*
Cc1ccc(Nc2c(-c3ccccn3)nc3ccc(C)cn23)cc1	4.5	-3.8	7.5	9.3	9.0	0.459*
CC(=O)NC(c1cccc([N+](=O)[O-])c1)c1ccc2cccnc2c1O (configuration not stated)	10.7	-5.4	.	?	.	.
CCOC(=O)c1csc(N)n1	2.8	-15.4	0.0	24.0	1.4	0.657
CC(=O)NC(c1ccccc1)c1cc([N+](=O)[O-])c2cccnc2c1O (configuration not stated)	-4.7	0.7	-4.9	-89.9*	-2.4	0.694
CC(=O)NN=C(C)c1ccc(Br)cc1Br	.	.	.	.	.	0.647
CCCOc1ccc(C(=O)NC(=S)N2CCN(c3ncc4c(=O)c(C(=O)O)cn(CC)c4n3)CC2)cc1	3.0	.	.	.	.	.
CCc1cccc2c(C(=O)COC(=O)c3ccc([N+](=O)[O-])s3)c[nH]c12	6.0	-9.4	7.4	-205.5*	6.7	0.661
NC(=NOS(=O)(=O)c1ccc([N+](=O)[O-])cc1)c1ccncc1	.	.	.	.	.	0.719
C=C(C)C(=O)Nc1cccc(C2=NOC3(C2)CC(C(N)=O)N(C(=O)C2(C)CC2)C3)c1 (configuration not stated)	.	.	.	.	.	0.685
COc1ccc(/C=C/C(O)=C(\C#N)c2nnc(N3CCOCC3)n2-c2ccccc2)cc1OC	0.5	-6.7	-1.4	12.7	1.1	0.426*
CC1=Nc2cc(C(=O)O)ccc2Sc2ccc(C)cc21	4.1	15.3	0.4	-90.0*	-1.9	0.684
CN(C)Cc1c(C(=O)NN=Cc2cccc(OCc3ccccc3)c2)nnn1-c1nonc1N	.	.	.	.	.	0.679
CC(=O)CC(O)CC(=O)C1OC(=O)CCCCCCc2ccccc21 (configuration not stated)	.	.	.	.	.	0.659
O=C(CN1C(=O)COc2ccccc21)NNC(=O)Nc1ccccc1F	1.9	-6.4	-1.4	7.4	3.2	0.693
CC(C)C[C@@H]1CN=C(N)N1C[C@@H]1CCCN1C[C@H](C)N1C[C@@H](Cc2ccccc2)N(CCc2ccc(Cl)c(Cl)c2)C1=N	.	17.7	0.0	.	0.7	.
COc1cccc(C(=O)Nc2nnc(C3CCCO3)s2)c1 (configuration not stated)	0.9	12.7	4.0	-78.2*	0.8	0.695
COc1ccc(-c2ccc(-c3noc(-c4ccccc4OC)n3)c(OC)n2)cc1	0.8	52.6*	0.5	10.9	2.8	0.725
Cc1cccc(C=CC(=O)c2ccc([N+](=O)[O-])o2)c1	.	.	.	.	.	0.526
CC(=O)Nc1ccc(S(=O)(=O)Nc2nnc(C)s2)cc1	1.6	.	.	.	.	.
COc1ccccc1OCC(=O)Nc1ccc(S(=O)(=O)N2CCCCCC2)cc1	-0.3	6.6	1.9	29.5	1.0	0.729
COc1ccc2oc(=O)c(C(C)=NNC(=O)c3ccncc3)cc2c1	.	.	.	.	.	0.677
O=C(COc1ncnc2ccccc12)Nc1cccc(S(=O)(=O)N2CCOCC2)c1	-0.4	1.7	-1.2	-25.4	0.4	0.636
CCOC(=O)Cc1csc(NC(=O)C2CCCN(S(=O)(=O)c3cnc[nH]3)C2)n1 (configuration not stated)	1.5	7.9	14.0*	.	24.4*	0.727
CC=C(C)C(=O)Nc1cccc(C2=NOC3(C2)CC(C(N)=O)N(C(=O)Cc2ccc([N+](=O)[O-])cc2)C3)c1 (configuration not stated)	.	.	.	.	.	0.685
CC(=O)OCC1=C(C(=O)O)N2C(=O)[C@@H](NC(=O)Cc3cccs3)[C@H]2SC1	2.3	-0.4	-1.8	21.2	2.9	0.046*
